ST2 inh = inhibitors of human ST2 (IL1RL1) binding to IL-33; inhibition, % for hits at 17 µM; 78,000 compounds, 2.3% hits; AlphaLISA ST2-Fc/biotin-IL-33 interaction, 1 h; in the data active = inhibition above about 30%
Target sequence (Q01638 whole entry, looked up): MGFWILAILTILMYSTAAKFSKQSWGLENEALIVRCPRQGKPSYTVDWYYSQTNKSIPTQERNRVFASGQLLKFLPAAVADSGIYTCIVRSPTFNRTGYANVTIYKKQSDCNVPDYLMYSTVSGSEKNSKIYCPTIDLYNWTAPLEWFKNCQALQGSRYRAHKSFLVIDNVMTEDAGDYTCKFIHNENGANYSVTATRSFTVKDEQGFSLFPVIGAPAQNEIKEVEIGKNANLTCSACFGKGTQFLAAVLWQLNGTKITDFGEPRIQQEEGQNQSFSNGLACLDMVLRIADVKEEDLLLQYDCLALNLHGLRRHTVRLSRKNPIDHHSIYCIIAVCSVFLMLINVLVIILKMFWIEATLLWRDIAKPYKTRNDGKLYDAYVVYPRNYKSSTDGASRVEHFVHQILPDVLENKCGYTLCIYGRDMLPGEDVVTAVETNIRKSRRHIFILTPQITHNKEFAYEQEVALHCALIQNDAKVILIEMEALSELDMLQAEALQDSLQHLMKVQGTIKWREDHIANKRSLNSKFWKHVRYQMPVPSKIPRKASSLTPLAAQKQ
Of the large screens only hits and unclear results are named; the others gave an inactive call; ! = repeats disagree. Only a selection was taken, and hits are over-represented in it overall.

O=C(NC[C@H]1O[C@@H](CO)[C@@H](O)[C@H]1N1CCN(c2ccccc2)CC1)c1ccc(F)c(Cl)c1	none
CCCc1[nH]nc2c1C(c1ccc(Br)cc1)C(C#N)=C(N)O2 (centres undefined)	none
Cc1cn(-c2ccccc2)[nH]c1=O	none
CSc1nnnn1-c1ccccc1	none
O=C(NC1CCCCC1)O[C@@H]1CO[C@H]2[C@@H]1OC[C@@H]2NC(=S)NC1CCCCC1	none
Cc1nn(Cc2c(Cl)cccc2Cl)c(C)c1NC(=O)c1cc(C2CC2)on1	none
COc1ccc(-c2nc3c4c5c(sc4ncn3n2)CCCCC5)cc1OC	none
COC(=O)c1cccc(NC(=S)N[C@H]2CO[C@H]3[C@@H]2OC[C@H]3OCc2ccccc2)c1	none
Brc1c(-c2ccccc2)nc2n1-c1ccccc1C2	ST2 inh 44.0%
OC[C@@H]1O[C@H](CNC2CCOCC2)[C@H](N2CCN(c3cccc(C(F)(F)F)c3)CC2)[C@@H]1O	none
Cc1ccc(/C=C2\CS/C(=C\c3ccc(C)o3)C2=O)o1	ST2 inh 60.0%
O=C(c1cc(O)c(O)c([N+](=O)[O-])c1)c1ccccc1F	none
COc1ccc(-n2c(CCN)n[nH]c2=O)cc1OC	none
Cc1ccc(C)c(N2CCN(C(=O)CNS(=O)(=O)c3ccc(Br)s3)CC2)c1	none
COc1ccc(C2=NN(C(=O)CCC(=O)O)C(c3cc4ccc(C)cc4nc3Cl)C2)cc1 (centres undefined)	none
O=C(CSc1ncccn1)Nc1nc(-c2ccccc2)cs1	none
COc1ccc2cc(-c3nc4ccccc4[nH]3)c(=Nc3ccc(C(N)=O)cc3)oc2c1	ST2 inh 35.0%
N#Cc1nc(COc2ccc(Br)cc2)oc1N1CCCCC1	ST2 inh 64%
N#C/C(=C\c1ccc(O)c(O)c1)C(=O)Nc1ccccc1	none
O=C(c1cccc(Br)c1)N1CCOCC1	none
CCCCOc1ccc(C2C(C#N)=C(N)Oc3n[nH]c(C)c32)cc1 (centres undefined)	none
O=C1S/C(=C\c2c(NCC3CCCO3)nc3ccccn3c2=O)C(=O)N1Cc1ccccc1 (centres undefined)	none
COc1ccc(C2=Nn3c(nnc3-c3ccccc3)SC2)cc1	none
O=S(=O)(c1ccccc1)c1cccc(S(=O)(=O)N2CCOCC2)c1	none
COc1ccc(C(C)c2ccc(OC)cc2)cc1	none
COc1ccc(CN2CCN(C(=O)c3nc4ncccn4n3)CC2=O)cc1	none
O=c1oc(-c2ccccc2Cl)nc2sc3c(c12)CCC3	ST2 inh 45%
COc1ccc(N2COc3ccc(Cl)cc3C2)cc1	ST2 inh 37%
CC1(C)CC(=O)C(C(C2=C(O)CC(C)(C)CC2=O)c2ccc([N+](=O)[O-])s2)C(=O)C1 (centres undefined)	ST2 inh 30%
COc1ccc(C(=O)ON=C2c3ccccc3-c3ccccc32)cc1	ST2 inh 40.0%
Cc1ccc(C2CC(c3cccs3)=NN2S(=O)(=O)c2ccc(C)cc2)cc1 (centres undefined)	ST2 inh 33.0%
O=C(Nc1ccc([N+](=O)[O-])cc1Cl)c1cc(I)ccc1Cl	ST2 inh 31.0%
Cn1c(=O)c2c(SCc3cccc(F)c3)nc(-c3ccco3)nc2n(C)c1=O	none
CCC(C)NC(=O)CN1C(=O)C(CC)Oc2ccc(C)cc21 (centres undefined)	none
c1cnn(CCCNc2ccc(-c3nc(C4CC4)no3)cn2)c1	none
O=C(CCS(=O)(=O)c1cccc2nsnc12)NCc1cccs1	none
O=C1c2ccccc2C(Nc2ccc(S(=O)(=O)N3CCCCCC3)cc2)N1Cc1ccccc1 (centres undefined)	none
COc1ccc(CNS(=O)(=O)c2c(C)noc2C)cc1	none
CC(C)N1C(=O)S/C(=C\c2ccc(-c3cccc(C(=O)O)c3)o2)C1=O	none
CN(C)c1ncc(CN2CCC(n3nccc3NC(=O)C3CCCC3)CC2)s1	none
COc1ccccc1N1C(=N)S/C(=C/c2ccc(Br)c([N+](=O)[O-])c2)C1=O	none
COc1ccccc1-n1cc2c([N+](=O)[O-])cc([N+](=O)[O-])cc2n1	ST2 inh 35.0%
O[C@@H]1C[C@@H](c2nc(-c3ccc4c(c3)OCO4)no2)N(Cc2ccc(Cl)cc2)C1	none
CC(=O)c1ccc(NC(=O)c2cc(-c3ccco3)on2)cc1	none
Cc1cccc(N2C(=O)CC(N3CCOCC3)C2=O)c1 (centres undefined)	none
CSc1ccc(-c2nc(CSCC(=O)NCCc3ccc(Cl)cc3)c(C)o2)cc1	none
O=C(O)c1ccc(CN2C[C@H](O)C[C@H]2c2nc(-c3ccc(F)cc3)no2)cc1	none
CN1CCN(CCCOc2ccccc2-c2ccccc2)CC1	none
Cc1cccc(NC(=O)c2ccc([N+](=O)[O-])cc2Cl)c1	ST2 inh 31.0%
Cc1nc2ccccn2c1CN(C)C(=O)CC1C(=O)NCCN1CC(C)(C)C (centres undefined)	none
CSc1nc(-c2ccccc2)nc2c1CCCC2	none
O=C(c1ccccc1NS(=O)(=O)c1ccc(Br)cc1)N1CCCC1	none
O=[N+]([O-])c1ccc2nc(-c3ccco3)c(-c3ccco3)nc2c1	ST2 inh 36%
Cc1[nH]n(-c2ccccc2)c(=O)c1C=Nc1cccc(N)c1	none
COc1ccc(OCc2cc(C(=O)N3CCSCC3)n[nH]2)c(Cl)c1	none
COc1ccccc1-n1nc(C(=O)O)c2ccccc2c1=O	none
CC(NC(=O)c1ccncc1)C(c1cccs1)N1CCN(C)CC1 (centres undefined)	none
O=C(COc1ccc(Br)cc1)N1CCCC1	none
C=CCSc1nnc(COc2ccccc2)o1	none
CCN(CC)C(=O)CNS(=O)(=O)c1ccccc1N	none
Nc1ccc(N)c2c1C(=O)c1c(N)ccc(N)c1C2=O	ST2 inh 94%
COc1cccc(COC2CN(CC(C)C)C(=O)CN(C(=O)c3cccc(N4CCCC4=O)c3)C2)c1 (centres undefined)	none
COc1ccccc1OCCOc1cc(C)ccc1C	none
O=C1N=C(N2CCOCC2)S/C1=C/c1ccc(Cl)cc1	none
O[C@@H]1C[C@@H](c2nc(-c3ccc(C(F)(F)F)cc3)no2)N(Cc2ccc(F)cc2)C1	none
Cc1cccc(NC(=O)N2CCC(N3CCCC(C(=O)N4CCCC4)C3)CC2)c1 (centres undefined)	none
COc1ccc(C=C2C(=O)OC3(CCCCC3)OC2=O)cc1O	none
O=C(NCc1ccco1)Nc1ccc(Cc2ccc(NC(=O)NCc3ccco3)cc2)cc1	none
O=[N+]([O-])c1ccc(OCCO)c(OCCO)c1	none
CC(Sc1nc2c(c(=O)n1-c1ccc(F)cc1)SCC2)c1ccccc1 (centres undefined)	none
Cc1ccc(Cn2c(NCc3ccccc3)nc3c2c(=O)n(C)c(=O)n3C)cc1	none
O=c1oc(-c2cccs2)nc2sc3c(c12)CCC3	none
COc1ccc(C=C2C(=O)OC(C)(C(C)(C)C)OC2=O)cc1OC (centres undefined)	none
O=C(Cc1ccccc1[N+](=O)[O-])N1CCN(c2ccccn2)CC1	none
CN(Cc1ccccc1)c1nc2c(c(=O)[nH]c(=O)n2C)n1CCSc1nc2ccccc2o1	none
COc1ccc(CN2C[C@H](O)C[C@H]2c2nc(-c3ccc(F)cc3)no2)c(OC)c1OC	ST2 inh 47%
C=CCSc1nnc2n(C)c(=O)c3c(n12)-c1ccccc1CC31CCCCC1	ST2 inh 38.0%
CCCN(C)Cc1c(C(=O)N2CCN(C3CCCCC3)CC2)nc2ccccn12	none
Cn1nc(C(=O)O)c(Br)c1[N+](=O)[O-]	none
Cc1ccc(S(=O)(=O)c2ccc(-c3ccc([N+](=O)[O-])cc3)cc2)cc1	ST2 inh 31.0%
CCOC(=O)C1(Cc2ccc(F)cc2F)CCCN(C(=O)C2=CC(=O)CC(C)(C)O2)C1 (centres undefined)	none
O=[N+]([O-])c1ccc2nc(CSc3nc4ccccc4o3)[nH]c2c1	none
CC1CCCC(C)N1C(=O)C1c2ccccc2Oc2ccccc21 (centres undefined)	none
O=c1c2ccccc2c(-c2cccs2)nn1CCc1ccccc1	ST2 inh 35.0%
